# Measurements: PubChem BioAssay AID1159580 (chemical genetic matrix, 2015)
# Screen size: about 5,500 compounds; about 2,000 (36%) were called active. Not shown: some 18% with an inconclusive outcome. The list shows a part of the results. Unmarked numbers belong to inactive results. Cut-off read from the data, not from the text of the source: active = normalized growth mostly below about 0.91 (no sharp cut-off); inconclusive = no clear call, values can overlap the other calls; inactive = mostly above about 0.92.
# Test: chemical genetic growth profiling, strain panel (AID 1159580);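 note: tested at 20 µM; growth read once vehicle control cultures reached saturation at 30 °C; 1 = growth at the plate median or of vehicle wells; lower values mean less growth of the strain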
# Conditions: S. cerevisiae deletion strains, growth OD
# [1] = locus YAL013W, strain DEP1, active compounds read low
# [2] = locus YBR229C, strain ROT2, active compounds read low
# [3] = locus YDL101C, strain DUN1, active compounds read low
# [4] = locus YDR150W, strain NUM1, active compounds read low
# [5] = locus YEL061C, strain CIN8, active compounds read low
# [6] = locus YGR078C, strain PAC10, active compounds read low
# [7] = locus YGR229C, strain SMI1, active compounds read low
# [8] = locus YHR030C, strain SLT2, active compounds read low
# [9] = locus YHR087W, strain rtc3, active compounds read low
# [10] = locus YJR043C, strain POL32, active compounds read low
# [11] = locus YJR075W, strain HOC1, active compounds read low
# [12] = locus YLR039C, strain RIC1, active compounds read low
# [13] = locus YLR058C, strain SHM2 (second series), active compounds read low
# [14] = locus YLR085C, strain ARP6, active compounds read low
# [15] = locus YLR262C, strain YPT6, active compounds read low
# [16] = locus YML094W, strain GIM5, active compounds read low
# [17] = locus YMR219W, strain ESC1, active compounds read low
# [18] = locus YMR263W, strain SAP30, active compounds read low
# [19] = locus YMR307W, strain GAS1, active compounds read low
# [20] = locus YNL153C, strain GIM3, active compounds read low
# [21] = locus YNL298W, strain CLA4 (second series), active compounds read low
# [22] = locus YNL322C, strain KRE1, active compounds read low
# [23] = locus YNR030W, strain Alg12, active compounds read low
# [24] = locus YOL006C, strain TOP1, active compounds read low
# [25] = locus YPL055C, strain LGE1, active compounds read low
# [26] = locus YPL241C, strain CIN2, active compounds read low
# [27] = locus YPR135W, strain CTF4, active compounds read low
# [28] = locus YJL187C, strain SWE1, active compounds read low
compound,measurement,setting,value
Brc1ccc(-c2ccn[nH]2)s1,normalized growth,[1],0.978
same,normalized growth,[2],0.966
same,normalized growth,[3],0.971
same,normalized growth,[4],1.02
same,normalized growth,[5],0.938
same,normalized growth,[6],0.973
same,normalized growth,[7],0.955
same,normalized growth,[8],0.938
same,normalized growth,[9],0.993
same,normalized growth,[10],1
same,normalized growth,[11],0.971
same,normalized growth,"locus YKL190W, strain CNB1, active compounds read low",0.949
same,normalized growth,[12],0.703 (active)
same,normalized growth,[13],0.963
same,normalized growth,[14],0.721 (active)
same,normalized growth,[15],0.67 (active)
same,normalized growth,[16],0.886
same,normalized growth,[17],0.968
same,normalized growth,[18],1.02
same,normalized growth,[19],0.953
same,normalized growth,"locus YNL128W, strain TEP1, active compounds read low",0.94
same,normalized growth,[20],0.906 (active)
same,normalized growth,[21],0.936
same,normalized growth,[22],0.97
same,normalized growth,[23],0.939
same,normalized growth,[24],0.715 (active)
same,normalized growth,[25],1.07
same,normalized growth,[26],0.525 (active)
same,normalized growth,[27],0.789
CN(C)C=Nc1nnc(Sc2nc3cc(Cl)ccc3s2)s1,normalized growth,[1],0.939
same,normalized growth,[2],0.958
same,normalized growth,[3],0.977
same,normalized growth,[4],0.968
same,normalized growth,[5],0.93
same,normalized growth,[6],0.983
same,normalized growth,[8],0.631 (active)
same,normalized growth,[9],0.914
same,normalized growth,[28],0.938
same,normalized growth,[10],0.966
same,normalized growth,[11],0.974
same,normalized growth,[12],0.757 (active)
same,normalized growth,[13],0.969
same,normalized growth,[14],0.707 (active)
same,normalized growth,[15],0.826
same,normalized growth,[16],0.909
same,normalized growth,[17],0.932 (active)
same,normalized growth,[18],0.957
same,normalized growth,[20],0.962
same,normalized growth,[21],0.887
same,normalized growth,[22],0.987
same,normalized growth,[23],0.93
same,normalized growth,[24],0.71 (active)
same,normalized growth,[25],0.796 (active)
same,normalized growth,[26],0.848 (active)
same,normalized growth,[27],0.698
CN(C)C=Nc1nnc(SCc2ccc(C(=O)Oc3ccc(F)cc3F)cc2)s1,normalized growth,[1],0.989
same,normalized growth,[2],1.05
same,normalized growth,[3],1.02
same,normalized growth,[4],0.939
same,normalized growth,[5],1.01
same,normalized growth,[6],1.01
same,normalized growth,[7],1.01
same,normalized growth,[8],0.931
same,normalized growth,[9],1.02
same,normalized growth,[28],1.01
same,normalized growth,[10],0.949
same,normalized growth,[11],1.03
same,normalized growth,[12],1.08
same,normalized growth,[13],1.01
same,normalized growth,[14],0.919
same,normalized growth,[15],1.04
same,normalized growth,[16],0.973
same,normalized growth,[17],1.01
same,normalized growth,[18],0.924
same,normalized growth,[19],0.915
same,normalized growth,[20],1.02
same,normalized growth,[21],1
same,normalized growth,[22],1.03
same,normalized growth,[23],0.989
same,normalized growth,[24],1.07
same,normalized growth,[25],0.855
same,normalized growth,[26],0.996
same,normalized growth,[27],0.926
